Test results reported in PubChem BioAssay (Tox21).
Results filed as inconclusive are left out. Active and inactive are the calls of the source. Unless noted, calls come from the whole dose curve.

Assays:
[1] = target: Gonadotropin-releasing hormone receptor (Homo sapiens) (UniProt P30968); assay: Human gonadotropin-releasing hormone receptor (GnRHR) small molecule agonists, calcium flux assay in GnRHR-HEK293 cells (AID 1920063); note: nearly all actives have a fitted effect of over 35% in size
How it was run: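 HEK293 cells stably expressing human GnRHR were dye-loaded for 1 h at 37 C. Compound was added in agonist mode and fluorescence (Ex/Em 480/540) recorded kinetically for 3 min. Fifteen concentrations, triplicates.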

[2] = target: KiSS-1 receptor (Homo sapiens) (UniProt Q969F8); assay: Human kisspeptin (KISS1R) small molecule agonists, calcium flux assay in KISS1R-HEK293 cells (AID 1920064; active = well fitted activation curve with a large enough effect in the repeat runs)
How it was run: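 HEK293 cells stably expressing human KISS1R were loaded with calcium dye for 1 h at 37 C, then given compound; fluorescence (Ex/Em 480/540) was read kinetically for 3 min. Fifteen concentrations, triplicate.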

[3] = G protein-coupled receptor (GPCR) small molecule agonists, calcium flux assay: HEK293 wild type cell line counter screen (AID 1920065)
How it was run: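 Wild-type HEK293 cells plated 18 h, loaded with calcium dye 1 h at 37 C, then compounds added in agonist mode (ATP as positive control). Kinetic fluorescence Ex/Em 480/540 recorded 3 min at 1 sec intervals; 15 concentrations, triplicate.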

[4] = p53 small molecule agonists, cell-based qHTS assay with human liver microsomes (AID 1963577);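 note: p53 response element beta-lactamase reporter cells with liver microsomes plus NADPH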
How it was run: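 p53RE-bla cells; 5 h settle, 37 C/5% CO2; cpd + HLM 0.5 mg/mL + NADPH 0.5 mg/mL (final); 16 h 37 C; LiveBLAzer 2 h RT dark; fluorescence readout.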

[5] = p53 small molecule agonists, cell-based qHTS assay with rat liver microsomes (AID 1963578)
How it was run: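 Rat liver microsome activation: microsomes 0.5 mg/mL, NADPH 0.5 mg/mL final; p53RE-bla cells, 16 h 37 C; LiveBLAzer readout, 2 h RT dark.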

[6] = p53 small molecule agonists, cell-based qHTS assay with human liver microsomes: qHTS cell viability counter screen (AID 1963579); note: nearly all actives have a fitted effect of over 45% in size
How it was run: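 Luminescent CellTiter-Glo read-out, 30 min at room temperature, gauged cytotoxicity in p53RE-bla cells exposed 16 h at 37 C to DMSO-dissolved compounds with metabolic activation by human liver microsomes and NADPH, each 0.5 mg/mL final.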

[7] = p53 small molecule agonists, cell-based qHTS assay with rat liver microsomes: qHTS cell viability counter screen (AID 1963580); note: nearly all actives have a fitted effect of over 45% in size
How it was run: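 p53RE-bla HCT-116 cells (4,000/well) rested 5 h at 37 C, then given Tox21 compounds in DMSO with rat liver microsomes (0.5 mg/mL final) plus NADPH (0.5 mg/mL final) for 16 h at 37 C. Viability read by CellTiter-Glo luminescence after 30 min at room temperature.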

[8] = p53 small molecule agonists, cell-based qHTS assay: qHTS cell viability counter screen (AID 1963581); note: nearly all actives have a fitted effect of over 45% in size
How it was run: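 p53RE-bla HCT-116 cells, compounds added 5 h after plating and incubated 16 h at 37 C. Cytotoxicity measured in the same wells as intracellular ATP by CellTiter-Glo luminescence after 30 min at room temperature.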

[9] = p53 small molecule agonists, cell-based qHTS assay (AID 1963582; active = well fitted activation curve with a large enough effect in the signal ratio in the repeat runs, not every such curve was filed as active; the % refers to the signal ratio)
How it was run: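 p53RE-bla reporter cells, compounds added in DMSO after 5 h plating, incubated 16 h at 37 C. Beta-lactamase read via 2 h room-temperature LiveBLAzer B/G FRET substrate, fluorescence intensity.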

[10] = target: 5-hydroxytryptamine receptor 2A (Homo sapiens) (UniProt P28223); assay: 5-hydroxytryptamine receptor 2A (HTR2A) small molecule antagonists, cell-based qHTS assay (AID 1963586); note: nearly all actives have a fitted effect of over 45% in size
How it was run: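 Antagonist-mode intracellular calcium assay: DOI (4 nM) added after 5 min compound pre-incubation at room temperature to dye-loaded HTR2A-CHO cells. Fluorescence followed for 3 min, sampled every second.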

[11] = target: Muscarinic acetylcholine receptor M1 (Homo sapiens) (UniProt P11229); assay: Cholinergic receptor muscarinic 1 (CHRM1) small molecule antagonists, cell-based qHTS assay (AID 1963588); note: nearly all actives have a fitted effect of over 40% in size
How it was run: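 CHRM1-CHO calcium-flux assay, antagonist mode. Cells were seeded 18 h, dye-loaded 1 h at 37 C and given compound for 5 min at RT, then acetylcholine was added at 50nM. FDSS fluorescence was read 3 min; 15 concentrations, three runs.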

[12] = target: Muscarinic acetylcholine receptor M1 (Homo sapiens) (UniProt P11229); assay: Cholinergic receptor muscarinic 1 (CHRM1) small molecule agonists, cell-based qHTS assay (AID 1963589); note: nearly all actives have a fitted effect of over 35% in size
How it was run: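 CHO cells stably expressing human CHRM1 were loaded with calcium dye for 1 h at 37 C, then compound was added in agonist mode. Intracellular calcium fluorescence was followed kinetically at 1 s intervals. Fifteen concentrations were tested in three independent runs.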

[13] = cAMP Responsive Elements (CRE) small molecule agonists, cell-based qHTS assay (AID 1963590)
How it was run: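 CRE-bla HEK 293T cells, 2,000/well in DMEM with 10% dialyzed FBS and 25 mM HEPES, pre-incubated 18 h at 37 C, then exposed to compound 3 h at 37 C. Beta-lactamase reporter read with LiveBLAzer B/G FRET substrate after 2 h at room temperature.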

[14] = cAMP Responsive Elements (CRE) small molecule antagonists, cell-based qHTS assay (AID 1963591; active = well fitted inhibition curve with a large enough effect in the signal ratio in the repeat runs, not every such curve was filed as active; the % refers to the signal ratio)
How it was run: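 CRE-bla HEK293T cells plated 18 h, then given compound plus NKH477 at 0.25 uM final for 3 h at 37C. Beta-lactamase reporter read with LiveBLAzer B/G FRET substrate after 2 h at room temperature.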

[15] = target: Beta-2 adrenergic receptor (Homo sapiens) (UniProt P07550); assay: Adrenergic beta2 receptor (ADRB2) small molecule antagonists, cell-based qHTS assay (AID 1963592); note: series mostly up to about 92 µM; nearly all actives have a fitted effect of over 50% in size
How it was run: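 Cells (CHO, stable ADRB2 overexpression) incubated 18-20hr at 37C; compounds added from DMSO; agonist mix (1nM isoproterenol, 100uM IBMX, 25uM Ro-20-1724) added; 0.5hr RT; d2-cAMP and anti-cAMP-cryptate added; 1hr RT; 665/615 nm read.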

[16] = target: Beta-2 adrenergic receptor (Homo sapiens) (UniProt P07550); assay: Adrenergic beta2 receptor (ADRB2) small molecule agonists, cell-based qHTS assay (AID 1963593);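 note: CHO cells stably overexpressing human ADRB2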
How it was run: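 CHO cells stably over-expressing ADRB2 were plated overnight at 37C, then dosed with compounds plus a stimulation mix containing 100uM IBMX and 25uM Ro-20-1724 for 0.5hr at room temperature. cAMP was measured by HTRF competition, 1hr.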

[17] = target: D(2) dopamine receptor (Homo sapiens) (UniProt P14416); assay: Dopamine D2 receptor (DRD2) small molecule agonists, cell-based qHTS assay (AID 1963594); note: nearly all actives have a fitted effect of over 35% in size
How it was run: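 HEK293 cells stably expressing DRD2 were cultured 24 h at 37 C, then given Ro20-1724 (0.1 mM final) and compounds for 10 min at room temperature. NKH477 (200nM) was then added for 30 min. cAMP was read by HTRF.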

[18] = target: D(2) dopamine receptor (Homo sapiens) (UniProt P14416); assay: Dopamine D2 receptor (DRD2) small molecule antagonists, cell-based qHTS assay (AID 1963595; active = well fitted inhibition curve with a large enough effect in the signal ratio in the repeat runs, with a control signal flat; the % refers to the signal ratio)
How it was run: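 Antagonist mode in DRD2-HEK293 cells: after compound addition with 0.1 mM Ro20-1724, cells received quinpirole (12 nM) and NKH477 (200 nM) for 30 min at room temperature; HTRF cAMP read after 1 h detection.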

[19] = target: 5-hydroxytryptamine receptor 2A (Homo sapiens) (UniProt P28223); assay: 5-hydroxytryptamine receptor 2A (HTR2A) small molecule agonists, cell-based qHTS assay (AID 1963587); note: nearly all actives have a fitted effect of over 30% in size
How it was run: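 HTR2A-CHO cells, plated 18 h at 37 C/5% CO2, dye-loaded 1 h at 37 C; compounds in DMSO added by pin tool (agonist mode). Intracellular calcium flux read as kinetic fluorescence on FDSS over 2 min at 1 s intervals.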

Measured: Potency

Sequence of Beta-2 adrenergic receptor (Homo sapiens) (P07550 whole entry, looked up): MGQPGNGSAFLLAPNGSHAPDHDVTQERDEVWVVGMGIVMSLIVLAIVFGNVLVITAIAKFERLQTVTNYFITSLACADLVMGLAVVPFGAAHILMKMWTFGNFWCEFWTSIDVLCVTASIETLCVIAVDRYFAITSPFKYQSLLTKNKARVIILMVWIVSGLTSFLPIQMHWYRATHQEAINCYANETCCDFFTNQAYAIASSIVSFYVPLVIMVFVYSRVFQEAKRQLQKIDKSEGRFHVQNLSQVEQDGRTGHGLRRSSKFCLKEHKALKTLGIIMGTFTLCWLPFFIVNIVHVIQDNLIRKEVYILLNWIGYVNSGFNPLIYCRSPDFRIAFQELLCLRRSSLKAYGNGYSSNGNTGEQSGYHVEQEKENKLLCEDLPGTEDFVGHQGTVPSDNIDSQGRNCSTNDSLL
Sequence of 5-hydroxytryptamine receptor 2A (Homo sapiens) (P28223 whole entry, looked up): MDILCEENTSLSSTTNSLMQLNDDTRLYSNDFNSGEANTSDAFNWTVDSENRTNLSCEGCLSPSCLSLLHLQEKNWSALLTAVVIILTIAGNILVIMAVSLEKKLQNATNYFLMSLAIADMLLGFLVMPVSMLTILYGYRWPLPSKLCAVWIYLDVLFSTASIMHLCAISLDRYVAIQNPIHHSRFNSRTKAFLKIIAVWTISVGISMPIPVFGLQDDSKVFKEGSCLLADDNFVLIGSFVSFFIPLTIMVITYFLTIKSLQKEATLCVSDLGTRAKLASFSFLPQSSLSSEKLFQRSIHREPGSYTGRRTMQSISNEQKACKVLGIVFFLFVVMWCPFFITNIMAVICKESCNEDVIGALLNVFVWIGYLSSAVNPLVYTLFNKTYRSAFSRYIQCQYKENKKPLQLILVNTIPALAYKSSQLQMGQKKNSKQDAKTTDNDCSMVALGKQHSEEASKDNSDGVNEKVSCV
Sequence of Gonadotropin-releasing hormone receptor (Homo sapiens) (P30968 whole entry, looked up): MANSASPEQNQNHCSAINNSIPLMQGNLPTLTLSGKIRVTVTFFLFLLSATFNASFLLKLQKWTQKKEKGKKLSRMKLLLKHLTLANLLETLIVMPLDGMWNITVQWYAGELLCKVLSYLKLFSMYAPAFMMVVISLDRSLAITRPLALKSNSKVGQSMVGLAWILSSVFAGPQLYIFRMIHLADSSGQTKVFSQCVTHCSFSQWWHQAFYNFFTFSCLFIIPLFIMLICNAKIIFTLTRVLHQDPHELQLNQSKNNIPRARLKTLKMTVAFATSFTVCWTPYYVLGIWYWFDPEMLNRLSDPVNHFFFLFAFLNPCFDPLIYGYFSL
Sequence of D(2) dopamine receptor (Homo sapiens) (P14416 whole entry, looked up): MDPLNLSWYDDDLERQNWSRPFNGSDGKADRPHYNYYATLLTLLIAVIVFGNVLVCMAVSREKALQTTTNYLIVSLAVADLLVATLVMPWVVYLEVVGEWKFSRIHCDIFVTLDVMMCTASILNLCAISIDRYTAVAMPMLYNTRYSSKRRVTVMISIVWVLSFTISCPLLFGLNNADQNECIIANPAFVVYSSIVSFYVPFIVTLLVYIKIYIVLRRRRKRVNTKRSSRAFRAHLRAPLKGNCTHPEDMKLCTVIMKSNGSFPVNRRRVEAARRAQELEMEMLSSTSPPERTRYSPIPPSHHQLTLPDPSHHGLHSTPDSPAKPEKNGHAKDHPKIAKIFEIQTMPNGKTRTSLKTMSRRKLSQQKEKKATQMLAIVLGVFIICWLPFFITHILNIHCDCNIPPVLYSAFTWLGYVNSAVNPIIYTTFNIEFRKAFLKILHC
Sequence of KiSS-1 receptor (Homo sapiens) (Q969F8 whole entry, looked up): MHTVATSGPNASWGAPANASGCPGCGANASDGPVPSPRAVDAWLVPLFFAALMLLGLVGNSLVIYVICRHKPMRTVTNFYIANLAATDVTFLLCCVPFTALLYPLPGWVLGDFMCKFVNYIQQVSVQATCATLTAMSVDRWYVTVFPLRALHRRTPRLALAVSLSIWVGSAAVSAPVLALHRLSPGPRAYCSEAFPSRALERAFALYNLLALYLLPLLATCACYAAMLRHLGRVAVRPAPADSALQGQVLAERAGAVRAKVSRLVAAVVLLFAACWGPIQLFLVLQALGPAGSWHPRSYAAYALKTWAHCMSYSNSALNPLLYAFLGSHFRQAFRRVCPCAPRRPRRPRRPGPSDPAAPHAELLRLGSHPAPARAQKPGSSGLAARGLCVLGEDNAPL
Sequence of Muscarinic acetylcholine receptor M1 (Homo sapiens) (P11229 whole entry, looked up): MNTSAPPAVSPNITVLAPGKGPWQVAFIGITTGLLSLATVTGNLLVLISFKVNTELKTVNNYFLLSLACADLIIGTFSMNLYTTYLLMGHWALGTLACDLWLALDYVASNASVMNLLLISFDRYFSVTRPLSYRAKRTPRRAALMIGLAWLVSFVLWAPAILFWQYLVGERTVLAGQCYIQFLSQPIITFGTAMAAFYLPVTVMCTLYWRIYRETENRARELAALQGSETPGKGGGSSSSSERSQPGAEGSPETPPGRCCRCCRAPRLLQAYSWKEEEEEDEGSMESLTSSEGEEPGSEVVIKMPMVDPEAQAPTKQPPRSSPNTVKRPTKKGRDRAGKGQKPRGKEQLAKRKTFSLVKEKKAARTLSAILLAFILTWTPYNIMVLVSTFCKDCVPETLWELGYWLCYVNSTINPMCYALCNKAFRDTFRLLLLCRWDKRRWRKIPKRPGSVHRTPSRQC

O=CC1CC1
not listed: [19]
inactive: all other assays above

CC/C=C\CC1=C(C)CCC1=O
inactive: all assays above

CC1CCc2nccnc21 (configuration not stated)
inactive: all assays above

N#CC1(c2ccc(F)cc2)CCC(=O)CC1
not listed: [14]
inactive: all other assays above

Cc1ccc(CO)cc1
inactive: all assays above

CCCCCCC1(C)CCC(=O)O1 (configuration not stated)
inactive: all assays above
